# Where “and” joins values, the source holds several entries; their conditions need not be identical. Identical values can stand only once. Results filed as inconclusive are left out. Entries that show only a call come without a potency. More than one record can exist for a structure, and the calls need not agree. Calls of active or inactive are those of the source. Unless noted, calls follow the shape of the dose curve; as a rule, active = well fitted curve in the direction sought with a large enough effect in the repeat runs; inconclusive = weak or mixed curves; inactive = no such curve, though single readings can be large; an effect the other way counts as inactive or inconclusive.
# Tests used:
# [1] = biological target: Aryl hydrocarbon receptor (Homo sapiens) (UniProt P35869); experiment: qHTS assay to identify small molecule that activate the aryl hydrocarbon receptor (AhR) signaling pathway (AID 743085); also: nearly all actives have a fitted effect of over 15% in size; also: potency is read from the fitted curve at half-maximal effect;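 as to activation: HG2L7.5c1 human HepG2 liver cells with stably integrated DRE-driven firefly reporter; series mostly up to about 70 µM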
# How it was run: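 Reporter assay in engineered HepG2 line HG2L7.5c1, whose plasmid carries twenty dioxin responsive elements upstream of firefly luciferase. Treatment lasted 24 h at 37C; ONE-Glo luminescence gauged induction.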
# [2] = qHTS assay to identify small molecule that activate the aryl hydrocarbon receptor (AhR) signaling pathway - cell viability counter screen (AID 743086); also: nearly all actives have a fitted effect of over 45% in size; also: potency is read from the fitted curve at half-maximal effect
# How it was run: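 HepG2-AhR-luc (HG2L7.5c1) cells, 4000/well, were preincubated 5 h at 37C, exposed to compound in qHTS format for 24 hr at 37C, then given CellTiter-Fluor for 30 min; viability was read as fluorescence in the reporter wells.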
# [3] = qHTS assay for small molecule activators of the heat shock response signaling pathway - cell viability counter screen (AID 743209); also: nearly all actives have a fitted effect of over 50% in size; also: potency is read from the fitted curve at half-maximal effect
# How it was run: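 To flag cytotoxic compounds, HSE-bla HeLa cells plated at 1500 cells/well were dosed for 5 h at 37 C, followed by the reporter FRET read and then CellTiter-Glo, with luminescence recorded 30 min after reagent addition.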
# [4] = qHTS assay for small molecule agonists of the antioxidant response element (ARE) signaling pathway - cell viability counter screen (AID 743203; calls by dose curve; also: nearly all actives have a fitted effect of over 55% in size; also: potency is read from the fitted curve at half-maximal effect)
# How it was run: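 Parallel cytotoxicity read-out for the ARE-bla screen: HepG2 reporter cells, 16 hrs with compounds, then CellTiter-Glo luminescence.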
# [5] = qHTS assay for small molecule activators of the heat shock response signaling pathway (AID 743210; active = well fitted activation curve with a large enough effect in the signal ratio in the repeat runs, with a control signal flat, not every such curve was filed as active; the % refers to the signal ratio;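 also: HeLa cells with beta-lactamase reporter driven by heat shock elements; series mostly up to about 63 µM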)
# How it was run: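 Activation of heat shock element-controlled beta-lactamase expression is measured in HeLa cells by LiveBLAzer FRET fluorescence, with compound exposure lasting 5 h at 37 C and substrate loading 2.5 h at room temperature.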
# [6] = qHTS assay to identify small molecule agonists of the peroxisome proliferator-activated receptor delta (PPARd) signaling pathway - cell viability counter screen (AID 743211); also: nearly all actives have a fitted effect of over 55% in size; also: potency is read from the fitted curve at half-maximal effect
# How it was run: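 Multiplexed format: after the 2 h room-temperature LiveBLAzer B/G FRET step, CellTiter-Glo was added to the same wells. Luminescence after 30 min gave cell viability; compound exposure was 17 h at 37C.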
# [7] = biological target: Peroxisome proliferator-activated receptor gamma (Homo sapiens) (UniProt P37231); experiment: qHTS assay to identify small molecule agonists of the peroxisome proliferator-activated receptor gamma (PPARg) signaling pathway (AID 743094; active = well fitted activation curve with a large enough effect in the signal ratio in the repeat runs, not every such curve was filed as active; the % refers to the signal ratio)
# How it was run: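 Fluorescence-based beta-lactamase readout in HEK293H PPARg UAS-bla cells after 17 h compound exposure (37C) and 1 h B/G FRET substrate incubation at room temperature.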
# [8] = qHTS assay to identify small molecule antagonists of the peroxisome proliferator-activated receptor gamma (PPARg) signaling pathway - cell viability counter screen (AID 743194); settings: Potency: co-treated with 50 nM rosiglitazone unless noted; also: nearly all actives have a fitted effect of over 55% in size; also: potency is read from the fitted curve at half-maximal effect
# How it was run: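 PPARg-UAS-bla HEK293H cells were plated, rested 5 h at 37 C, then treated with compounds plus rosiglitazone (50 nM final) for 17 h at 37 C; viability was then read by CellTiter-Glo luminescence after 30 min at room temperature.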
# [9] = qHTS assay for small molecule agonists of the antioxidant response element (ARE) signaling pathway (AID 743202; active = well fitted activation curve with a large enough effect in the signal ratio in the repeat runs, not every such curve was filed as active; the % refers to the signal ratio; also: potency is read from the fitted curve at half-maximal effect)
# How it was run: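 Steps: seed ARE-bla HepG2 cells (2,000/well); incubate 5 h at 37 C; add compounds by pin tool; incubate 16 h at 37 C; add FRET substrate; read fluorescence after 2 h at RT.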
# [10] = biological target: Peroxisome proliferator-activated receptor gamma (Homo sapiens) (UniProt P37231); experiment: qHTS assay to identify small molecule antagonists of the peroxisome proliferator-activated receptor gamma (PPARg) signaling pathway (AID 743191; calls by dose curve; also: nearly all actives have a fitted effect of over 30% in size; also: potency is read from the fitted curve at half-maximal effect)
# How it was run: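 GeneBLAzer PPARg UAS-bla HEK293H cells carrying a UAS-driven beta-lactamase reporter were plated at 3000 cells/well, preincubated 5 h at 37C, then given compound for 17 h at 37C; LiveBLAzer B/G FRET substrate was read after 1 h at room temperature.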
# Chain of Peroxisome proliferator-activated receptor gamma (Homo sapiens) (P37231 whole entry, looked up): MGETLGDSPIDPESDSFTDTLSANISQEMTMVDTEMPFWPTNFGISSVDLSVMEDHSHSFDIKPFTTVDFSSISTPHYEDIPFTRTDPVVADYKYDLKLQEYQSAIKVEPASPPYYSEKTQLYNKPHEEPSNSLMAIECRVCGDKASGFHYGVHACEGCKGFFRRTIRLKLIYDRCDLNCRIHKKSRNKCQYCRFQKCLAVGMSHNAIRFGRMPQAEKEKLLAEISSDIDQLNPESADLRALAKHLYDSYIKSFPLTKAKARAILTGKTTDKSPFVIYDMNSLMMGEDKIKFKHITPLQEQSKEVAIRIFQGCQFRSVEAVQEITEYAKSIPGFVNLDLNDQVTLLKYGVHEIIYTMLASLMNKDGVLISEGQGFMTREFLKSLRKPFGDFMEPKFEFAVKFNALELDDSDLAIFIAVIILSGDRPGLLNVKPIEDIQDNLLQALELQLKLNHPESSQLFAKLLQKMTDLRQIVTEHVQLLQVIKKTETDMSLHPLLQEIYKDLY
# Chain of Aryl hydrocarbon receptor (Homo sapiens) (P35869 whole entry, looked up): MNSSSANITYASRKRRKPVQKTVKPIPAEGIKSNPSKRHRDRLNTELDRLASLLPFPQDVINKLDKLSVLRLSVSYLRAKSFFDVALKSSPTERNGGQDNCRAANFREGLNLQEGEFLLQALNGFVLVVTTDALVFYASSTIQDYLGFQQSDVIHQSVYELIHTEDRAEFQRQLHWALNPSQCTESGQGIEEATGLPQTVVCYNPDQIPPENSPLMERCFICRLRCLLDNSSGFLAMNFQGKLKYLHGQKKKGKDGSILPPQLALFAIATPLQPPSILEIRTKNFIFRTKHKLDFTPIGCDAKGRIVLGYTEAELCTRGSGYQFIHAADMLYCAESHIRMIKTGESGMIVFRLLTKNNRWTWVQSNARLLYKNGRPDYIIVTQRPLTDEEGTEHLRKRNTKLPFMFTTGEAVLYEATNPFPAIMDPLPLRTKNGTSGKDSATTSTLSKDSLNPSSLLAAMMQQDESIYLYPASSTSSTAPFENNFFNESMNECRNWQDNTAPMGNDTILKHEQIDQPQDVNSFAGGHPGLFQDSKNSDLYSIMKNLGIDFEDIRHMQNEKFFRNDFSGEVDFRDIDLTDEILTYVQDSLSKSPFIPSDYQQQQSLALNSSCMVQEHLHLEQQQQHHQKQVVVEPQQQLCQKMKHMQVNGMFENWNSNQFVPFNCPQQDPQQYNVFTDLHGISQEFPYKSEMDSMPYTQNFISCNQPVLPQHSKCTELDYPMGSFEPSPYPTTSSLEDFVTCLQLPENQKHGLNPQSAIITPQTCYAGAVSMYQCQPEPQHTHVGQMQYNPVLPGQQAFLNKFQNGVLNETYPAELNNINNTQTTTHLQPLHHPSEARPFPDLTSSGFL
smiles,measurement,setting,value
CCCCCCCCc1ccc(O)cc1,Potency,[1],inactive
same,Potency,[2],inactive
same,Potency,[3],42.3 µM (active)
CS(=O)(=O)c1ccc(C(=O)C2C(=O)CCCC2=O)c([N+](=O)[O-])c1,Potency,[1],inactive
same,Potency,[2],inactive
same,Potency,[4],inactive
same,Potency,[3],inactive
same,Potency,[5],inactive
same,Potency,[6],inactive
O=c1ssc(Cl)c1Cl,Potency,[1],inactive
same,Potency,[2],inactive
same,Potency,[4],24.3 µM (active)
same,Potency,[6],49 µM (active)
CN(C)C1CSSSC1,Potency,[1],inactive
same,Potency,[7],inactive
same,Potency,[8],inactive
same,Potency,[9],34.3 µM (active)
same,Potency,[4],inactive
same,Potency,[3],inactive
same,Potency,[5],inactive
same,Potency,[6],inactive
O=C(O)COc1nc(Cl)c(Cl)cc1Cl,Potency,[1],inactive
same,Potency,[4],inactive
same,Potency,[3],inactive
same,Potency,[5],inactive
same,Potency,[6],inactive
C[C@@H]1O[C@@H](O[C@H]2C[C@@H](O)[C@]3(CO)[C@H]4[C@H](O)C[C@]5(C)[C@@H](C6=CC(=O)OC6)CC[C@]5(O)[C@@H]4CC[C@]3(O)C2)[C@H](O)[C@H](O)[C@H]1O,Potency,[1],inactive
same,Potency,[2],inactive
same,Potency,[4],6.5 nM (active) and 133 nM (active)
same,Potency,[5],inactive
same,Potency,[6],46.5 nM (active) and 188 nM (active)
CN(C)[C@@H]1C(=O)C(C(N)=O)=C(O)[C@@]2(O)C(=O)C3=C(O)c4c(O)ccc(Cl)c4[C@@](C)(O)[C@H]3C[C@@H]12,Potency,[1],inactive
same,Potency,[2],inactive
same,Potency,[4],inactive
same,Potency,[3],inactive
CSCCCN=C=S,Potency,[1],inactive
same,Potency,[2],inactive
same,Potency,[3],43.6 µM (active)
O=c1oc2ccccc2c(O)c1Cc1c(O)c2ccccc2oc1=O,Potency,[1],inactive
same,Potency,[9],7.5 µM (active)
N#CCCC(Br)(C#N)CBr (stereo not given),Potency,[1],inactive
same,Potency,[2],inactive
same,Potency,[3],49 µM (active)
same,Potency,[6],inactive
N#CC(Cl)Cl,Potency,[1],inactive
same,Potency,[2],inactive
same,Potency,[4],inactive
same,Potency,[3],inactive
N#C/C=C/C#N,Potency,[1],inactive
same,Potency,[2],inactive
same,Potency,[4],inactive
same,Potency,[3],inactive
CC(C)C1CCC(Cc2ccc(Cl)cc2)C1(O)Cn1cncn1 (stereo not given),Potency,[1],inactive
same,Potency,[9],15.2 µM (active)
same,Potency,[6],54.4 µM (active)
COC(=O)N(C(=O)N1CO[C@@]2(C(=O)OC)Cc3cc(Cl)ccc3C2=N1)c1ccc(OC(F)(F)F)cc1,Potency,[1],inactive
same,Potency,[2],inactive
same,Potency,[4],inactive
same,Potency,[3],inactive
CCC[CH2][Sn]([CH2]CCC)([CH2]CCC)[O]C(=O)c1ccccc1,Potency,[1],inactive
same,Potency,[2],2.73 µM (active)
same,Potency,[4],0.273 µM (active)
same,Potency,[6],0.616 µM (active)
[Hg+2].[I-].[I-],Potency,[1],inactive
same,Potency,[8],8.71 µM (active)
same,Potency,[4],9.69 µM (active)
same,Potency,[3],27.5 µM (active)
Nc1ccc(Sc2ccc(N)cc2)cc1,Potency,[1],13.7 µM (active)
same,Potency,[2],inactive
same,Potency,[3],inactive
same,Potency,[5],inactive
same,Potency,[6],inactive
c1ccc2c(c1)OCC(C1=NCCN1)O2 (stereo not given),Potency,[1],inactive
same,Potency,[8],inactive
same,Potency,[9],13.3 µM (active)
same,Potency,[4],inactive
same,Potency,[6],23.7 µM (active)
CN(C)c1ccc(N=Nc2ccccc2)cc1,Potency,[1],27.3 µM (active)
same,Potency,[8],inactive
same,Potency,[9],8.64 µM (active)
same,Potency,[4],inactive
same,Potency,[6],inactive
CC(C)(C)c1ccc(CSc2cnn(C(C)(C)C)c(=O)c2Cl)cc1,Potency,[1],inactive
same,Potency,[2],inactive
same,Potency,[4],24.3 µM (active)
same,Potency,[5],inactive
CCc1nn(C)c(C(=O)NCc2ccc(C(C)(C)C)cc2)c1Cl,Potency,[1],inactive
same,Potency,[2],inactive
same,Potency,[4],24.3 µM (active)
same,Potency,[3],54.9 µM (active)
same,Potency,[6],38.9 µM (active)
Oc1ccc(C2(c3ccc(O)cc3)c3ccccc3-c3ccccc32)cc1,Potency,[1],inactive
same,Potency,[8],17.4 µM (active)
same,Potency,[4],27.3 µM (active)
CC(C)(O)c1cnn2c(-c3ccc(F)c(-c4c(F)cccc4C#N)c3)cnc2n1,Potency,[1],inactive
same,Potency,[2],inactive
same,Potency,[4],inactive
same,Potency,[3],inactive
CCC(C)c1cc([N+](=O)[O-])cc([N+](=O)[O-])c1OC(=O)C=C(C)C (stereo not given),Potency,[1],inactive
same,Potency,[8],54.9 µM (active)
same,Potency,[4],27.3 µM (active)
same,Potency,[3],inactive
CCOP(=O)(NC(C)C)Oc1ccc(SC)c(C)c1 (stereo not given),Potency,[1],14.8 µM (active)
same,Potency,[7],inactive
same,Potency,[4],inactive
N#CSCSC#N,Potency,[1],inactive
same,Potency,[2],inactive
same,Potency,[4],55.7 µM (active) and 48.1 µM (active)
same,Potency,[3],19.9 µM (active) and 12.2 µM (active)
same,Potency,[6],50.1 µM (active) and 43.2 µM (active)
CCCN(CCC)CCc1c[nH]c2ccccc12,Potency,[1],inactive
same,Potency,[7],inactive
same,Potency,[10],inactive
same,Potency,[8],inactive
same,Potency,[4],inactive
same,Potency,[3],inactive
same,Potency,[6],inactive
CC(=O)[O-].CC(=O)[O-].O.O.[Cd+2],Potency,[1],inactive
same,Potency,[2],2.69 µM (active)
same,Potency,[4],0.214 µM (active)
same,Potency,[6],0.765 µM (active)
CCN(CC)C(=S)[S-].CCN(CC)C(=S)[S-].[Zn+2],Potency,[1],inactive
same,Potency,[2],inactive
same,Potency,[4],3.82 µM (active)
same,Potency,[6],0.545 µM (active)
S=C(SSC(=S)N1CCCCC1)N1CCCCC1,Potency,[1],inactive
same,Potency,[8],inactive
same,Potency,[4],inactive
CCCSP(=O)(OCC)SCCC,Potency,[1],inactive
same,Potency,[2],inactive
same,Potency,[3],inactive
same,Potency,[5],inactive
O=C(Nc1ccc2[nH]ccc2c1)c1cc2cc(F)ccc2n1Cc1cccc(F)c1,Potency,[1],inactive
same,Potency,[8],19.5 µM (active)
same,Potency,[4],30.6 µM (active)
same,Potency,[6],24.5 µM (active)
CC(C)(C)C(O)/C(=C\c1ccc(Cl)cc1Cl)n1cncn1 (stereo not given),Potency,[1],inactive
same,Potency,[10],52.8 µM (active)
same,Potency,[4],74 µM (active)
same,Potency,[6],66.5 µM (active)
S=C=Nc1cccc2ccccc12,Potency,[1],13.5 µM (active)
same,Potency,[10],inactive
same,Potency,[8],inactive
same,Potency,[4],15.2 µM (active)
same,Potency,[6],24.3 µM (active)
ClCc1ccc(Cl)cc1Cl,Potency,[1],inactive
same,Potency,[2],inactive
same,Potency,[4],inactive
same,Potency,[3],inactive
same,Potency,[5],inactive
same,Potency,[6],inactive
CN(C)C(=S)S,Potency,[1],inactive
same,Potency,[2],inactive and 21.7 µM (active)
same,Potency,[4],inactive
same,Potency,[6],546 nM (active) and 5.49 µM (active)
CC(C)CC(C)(c1ccc(O)cc1)c1ccc(O)cc1,Potency,[1],inactive
same,Potency,[8],61.7 µM (active)
same,Potency,[4],54.5 µM (active)
CC(=O)OC1(c2ccccc2)CCN(CCc2ccccc2)CC1,Potency,[7],inactive
same,Potency,[8],inactive
same,Potency,[4],inactive
same,Potency,[5],inactive
COc1cccc2c1C(=O)c1c(O)c3c(c(O)c1C2=O)C[C@@](O)(C(=O)CO)CC3OC1CC(N2CCOC(OC)C2)C(O)C(C)O1 (stereo not given in full),Potency,[4],9.44 µM (active)
same,Potency,[5],inactive
same,Potency,[6],inactive
